# Assay results reported in the supplement of paper PMC6555819.
# Assays:
# Assay in all cases: PBM binding z-score (relative to random genomic background probes); higher = stronger binding; sequences stand for … in GC…GCGATTGACAGCGTAGAATGAAGG
# [1] = system: FXR:RXRa (NR concentration 270 nM, RXRa partner concentration 90 nM)
# In short: (§1)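 Ligand-free nuclear receptor dimers were applied to custom Agilent 4×180K protein-binding microarrays whose double-stranded probes carried direct-repeat seeds, single-nucleotide variants, half-site ablations and random human genomic background sequences in 34-nt variable regions. Incubation lasted 1 h. Binding z-scores were computed against the random background probes from regression-normalized fluorescence.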
# [2] = system: LXRa:RXRa (NR concentration 270 nM, RXRa partner concentration 90 nM)
# In short: as §1
# [3] = system: LXRa homodimer (NR concentration 270 nM)
# In short: as §1
# [4] = system: LXRb:RXRa (NR concentration 270 nM, RXRa partner concentration 90 nM)
# In short: as §1
# [5] = system: LXRb homodimer (NR concentration 270 nM)
# In short: as §1
# [6] = system: PPARa:RXRa (NR concentration 270 nM, RXRa partner concentration 90 nM)
# In short: as §1
# [7] = system: PPARg:RXRa (NR concentration 180 nM, RXRa partner concentration 90 nM)
# In short: as §1
# [8] = system: PPARg:RXRa 270nM:90nM, anti-RXR (NR concentration 270 nM, RXRa partner concentration 90 nM)
# In short: as §1
# [9] = system: PPARg:RXRa 30nM:10nM, anti-RXR (NR concentration 30 nM, RXRa partner concentration 10 nM)
# In short: as §1
# [10] = system: PPARg:RXRa 90nM:30nM, anti-RXR (NR concentration 90 nM, RXRa partner concentration 30 nM)
# In short: as §1
# [11] = system: PPARg:RXRa DBDmut IVT, anti-RXR (DBD mutation: RXRa K156A/R161A, NR concentration 270 nM, RXRa partner concentration 90 nM)
# In short: as §1
# [12] = system: PPARg:RXRa IVT, anti-PPARg (NR concentration 270 nM, RXRa partner concentration 90 nM)
# In short: as §1
# [13] = system: PPARg DBDmut:RXRa IVT, anti-PPARg (DBD mutation: PPARg1 K132A/R137A, NR concentration 270 nM, RXRa partner concentration 90 nM)
# In short: as §1
# [14] = system: PPARg DBDmut IVT, anti-PPARg (DBD mutation: PPARg1 K132A/R137A, NR concentration 270 nM)
# In short: as §1
# [15] = system: PPARg homodimer (NR concentration 180 nM)
# In short: as §1
# [16] = system: PXR:RXRa (NR concentration 270 nM, RXRa partner concentration 90 nM)
# In short: as §1
# [17] = system: PXR homodimer (NR concentration 270 nM)
# In short: as §1
# [18] = system: RARa:RXR (NR concentration 270 nM, RXRa partner concentration 90 nM)
# In short: as §1
# [19] = system: RARa homodimer (NR concentration 270 nM)
# In short: as §1
# [20] = system: RARb:RXRa (NR concentration 270 nM, RXRa partner concentration 90 nM)
# In short: as §1
Sequence,PBM binding z-score [1],PBM binding z-score [2],PBM binding z-score [3],PBM binding z-score [4],PBM binding z-score [5],PBM binding z-score [6],PBM binding z-score [7],PBM binding z-score [8],PBM binding z-score [9],PBM binding z-score [10],PBM binding z-score [11],PBM binding z-score [12],PBM binding z-score [13],PBM binding z-score [14],PBM binding z-score [15],PBM binding z-score [16],PBM binding z-score [17],PBM binding z-score [18],PBM binding z-score [19],PBM binding z-score [20]
CAAACTAGATCACAGAGGTCAAAGTCCGTGCGTA,4.82,5.45,6.08,5.22,2.14,5.26,4.26,4.86,2.01,4.09,3.96,4.36,1,1.1,4.38,5.76,2.93,6.13,2.65,4.05
CCAGACAGGTGAAAGGTAACTCATTCTGGTACGC,0.79,0.853,0.0278,1.09,-0.276,3.51,5.48,6.19,3.72,6.34,2.34,3.01,-0.114,-0.175,1.3,1.12,0.37,2.12,1.09,1.4
CGTCAAAGTTGAACTAAGGTAACGTAAAGCACGC,2.71,3.29,3.88,1.57,0.134,2.26,1.45,2.65,0.653,2.03,0.422,1.2,1.41,0.838,0.99,2.35,0.717,2.08,0.0339,2.17
CCTGCTAGGTCAATGGTCAGCTAGAGCAGCTCGC,2.73,1.95,-0.206,1.03,-0.0711,3.04,4.26,5.05,2.14,4.51,4.03,3.86,-0.82,-0.691,1.03,0.552,-0.638,1.5,-0.363,3.71
CCGAGTAGGTAATGGGGCATTCAGGCAACGGTGA,-0.324,-0.287,-0.342,-0.153,-0.666,1.73,3.13,4.63,2.99,4.57,3.06,3.08,-0.988,-0.54,0.397,-0.417,-0.151,-0.249,-0.452,0.118
CGTCCAGGGTCAAGGTCAGTGAAAGAGACTCGAA,7.27,4.72,0.165,4.58,-0.131,6.04,6.91,6.41,3.27,5.71,1.82,4.14,0.455,0.241,3.01,4.77,0.845,5.13,1.53,5.23
ACAGACAGGTGACTGAAGGTAACTCAGCTGGACG,0.0674,0.59,-0.72,-0.364,-1.02,0.299,0.781,0.364,-0.0254,0.262,0.539,0.434,0.745,-0.576,-0.875,-0.321,-0.503,0.0913,-0.597,0.563
TCTTGTAGATCAAGCAGATTAAGAAAGCCTGAGT,0.096,-0.059,-0.156,0.0422,-0.403,0.442,-0.257,1.19,2.63,2.02,1.46,0.135,-0.162,0.384,-0.288,0.232,-0.000804,0.536,-0.326,-0.301
GGAACGAGGGCATAGTTGATAGCATCTGTCGACG,0.364,0.0828,-0.66,0.126,-0.441,2.33,3.64,5,2.9,4.54,2.46,2.41,-0.0516,-0.265,0.109,0.17,-0.0429,0.19,-0.571,1.39
CCGACTGGGGAATAAGGTTACCATAAGCCAGCCC,0.215,1.7,-0.22,0.69,-0.763,1.35,1.09,1.47,0.215,1.03,1.7,1.42,-0.845,-0.915,0.47,0.362,0.0229,1.11,-0.12,0.793
TCTTGGAGATCAATAGAGGTTAAGAAAGTGCGCT,1.28,3.82,0.422,2.09,-0.451,1.94,-0.159,1.27,2.09,1.59,0.87,0.273,0.0631,-0.22,0.19,3.33,-0.00174,1.94,0.245,0.9
AGAGACAGGTGATGAAGGTAACTCAGGCTATCAT,0.266,0.0997,0.0687,0.476,0.372,0.328,0.629,0.513,0.448,0.733,-0.111,0.416,0.748,0.187,0.847,0.283,0.671,0.263,1.15,0.706
AGTCAAAGTTCACTAGGTAAAGTAAGATTCAGCT,5.11,4.89,2.94,2.95,0.968,4.53,7.12,6.14,3.45,5.45,1.8,4.56,0.983,1.74,2.43,3.9,2.63,3.07,1.41,4.74
